Experimental data as given in PubChem BioAssay (NCATS).
Records with an inconclusive call do not appear. Calls of active or inactive are those of the source. The call rests on the fitted dose curve; in most records, active means well fitted inhibition curve with a large enough effect; inconclusive means small, poorly fitted or top-dose-only effect; inactive means flat fitted curve, though single readings scatter.

How the values were obtained:
Test in all cases: qHTS profiling for inhibitors of Plasmodium falciparum proliferation (AID 504749); further: nearly all actives have a fitted effect of over 60% in size
Details in all cases: P. falciparum in erythrocytes, SYBR Green DNA, 72 h; series mostly up to 28.7 µM
[1] = system: CP247
Summary of the method: (§1)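 Quantitative HTS: compounds pinned into medium, infected erythrocytes added (0.3% parasitemia, 2.5% hematocrit), 72 h culture at 37 C under 5% CO2. Saponin/Triton lysis with SYBR Green I, overnight RT, then fluorescence read.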

[2] = system: CP250
Summary of the method: as §1

[3] = system: CP252
Summary of the method: as §1

[4] = system: CP256
Summary of the method: as §1

[5] = system: CP260
Summary of the method: as §1

[6] = system: CP262
Summary of the method: as §1

[7] = system: CP265
Summary of the method: as §1

[8] = system: CP266
Summary of the method: as §1

[9] = system: CP268
Summary of the method: as §1

[10] = system: CP269
Summary of the method: as §1

[11] = system: CP286
Summary of the method: as §1

[12] = system: CP291
Summary of the method: as §1

[13] = system: CP297
Summary of the method: as §1

[14] = system: CP305
Summary of the method: as §1

[15] = system: CP315
Summary of the method: as §1

[16] = system: CP325
Summary of the method: as §1

[17] = system: CP329
Summary of the method: as §1

[18] = system: CP335
Summary of the method: as §1

[19] = system: DFO2036
Summary of the method: as §1

[20] = system: DIV14
Summary of the method: as §1

Measured: Potency

O=S1(=O)OC(c2ccc(O)cc2)(c2ccc(O)cc2)c2ccccc21
inactive: all assays above

CCOC(=O)c1cccnc1
inactive: all assays above

O=C(O)Cn1c(C(=O)Nc2nc(-c3ccccc3Cl)cs2)cc2ccccc21
inactive: all assays above

O=C(O)c1ccc[n+]([O-])c1
not listed: [20]
inactive: all other assays above

NC(N)=NS(=O)(=O)c1ccc(N)cc1
inactive: all assays above

O=c1[nH]c2cc(C(F)(F)F)c(N3CCOCC3)cc2n(CP(=O)(O)O)c1=O
inactive: all assays above

CC(=O)Oc1cccc(O)c1
inactive: all assays above

Cc1c(I)c(=O)n(-c2ccccc2)n1C
inactive: all assays above

NS(=O)(=O)c1cc(-c2nn[nH]n2)c(NCc2cccs2)cc1Cl
inactive: all assays above

CCOC(=O)[C@H](CCc1ccccc1)N[C@@H](C)C(=O)N1CCC[C@H]1C(=O)O
inactive: all assays above

CCc1nnc(NS(=O)(=O)c2ccc(N)cc2)s1
inactive: all assays above

Cc1ccc(S(=O)(=O)NC(=O)NC2CCCCC2)cc1
inactive: all assays above

Nc1ccncc1N
inactive: all assays above

Cc1c(C(=O)NCCO)[n+](=O)c2ccccc2n1[O-]
inactive: all assays above

NNc1nnc(NN)c2ccccc12
inactive: all assays above

OCc1ccc(Cl)cc1Cl
inactive: all assays above

NC(=O)NS(=O)(=O)c1ccc(N)cc1
inactive: all assays above

COc1cc(O)cc(O)c1
inactive: all assays above

Cc1cccc(Nc2ccccc2C(=O)O)c1C
inactive: all assays above

O=C(O)Cc1cn(-c2ccccc2)nc1-c1ccc(Cl)cc1
inactive: all assays above

CCCCCCCC(=O)OCC(O)CO (centres undefined)
inactive: all assays above

CNCc1ccccc1
inactive: all assays above

O=C(O)CNC(=O)c1ccccc1I
inactive: all assays above

C=CCNC(N)=S
inactive: all assays above

NCC1CCC(C(=O)Oc2ccc(CCC(=O)O)cc2)CC1 (centres undefined)
inactive: all assays above

CCCOC(=O)c1ccc(N)cc1
inactive: all assays above

CCN(CC)CCOC(=O)C(c1ccccc1)c1ccccc1
inactive: all assays above

O=C1c2ccccc2S(=O)(=O)N1CCCCN1CCN(c2ncccn2)CC1
inactive: all assays above

NS(=O)(=O)c1cc2c(cc1C(F)(F)F)NCNS2(=O)=O
inactive: all assays above
